Assay [1] is described as follows: NCI Yeast Anticancer Drug Screen. Data for the rad50 strain (AID 155).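 Further: 0% = growth of vehicle-only cultures of the same strain.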 To be noted: S. cerevisiae rad50 strain growth inhibition; at 50.0 µM; stronger effect = higher value. The gist of the method: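 Readout: growth inhibition relative to vehicle-treated cultures. Compound exposure was carried out in a genetically defined yeast strain deficient in DNA damage repair.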
A short description of assay [2]: NCI Yeast Anticancer Drug Screen. Data for the mec2-1 strain (AID 157). The conditions noted are these: S. cerevisiae mec2-1 strain, at 50.0 µM, stronger effect = higher value. In short, it runs like this: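 Test agents were screened against the mec2-1 yeast strain, with defined DNA repair or cell cycle alteration. Growth was scored as inhibition against vehicle-only controls.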

A short description of assay [3]: NCI Yeast Anticancer Drug Screen. Data for the sgs1 mgt1 strain (AID 161).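 Further: 0% = growth of cultures given vehicle only.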 The conditions noted are these: S. cerevisiae sgs1 mgt1 strain, at 50.0 µM, stronger effect = higher value. The gist of the method: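 Mutant yeast exposed to compound; growth scored against vehicle-only wells.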
Assay [4] is described as follows: NCI Yeast Anticancer Drug Screen. Data for the cln2 rad14 strain (AID 165).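 Further: 0% = growth equal to vehicle treated cultures.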 The conditions noted are these: S. cerevisiae cln2 rad14 strain, at 50.0 µM, stronger effect = higher value. In short, it runs like this: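 Growth of compound-exposed yeast (cln2 rad14 genotype) measured and expressed as inhibition relative to vehicle.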
The nature of assay [5]: NCI Yeast Anticancer Drug Screen. Data for the bub3 strain (AID 167). To be noted: S. cerevisiae bub3 mutant strain, at 50.0 µM, stronger effect = higher value. In short, it runs like this:
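Readout: yeast growth inhibition, expressed relative to vehicle-only wells. The test organism is a mutant strain from a panel with lesions in DNA repair or checkpoint genes.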

Assay [6] can be described thus: NCI Yeast Anticancer Drug Screen. Data for the mlh1 rad18 strain (AID 175). To be noted: S. cerevisiae mlh1 rad18 strain growth inhibition; at 50.0 µM; stronger effect = higher value. The gist of the method: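 In this whole-cell yeast screen, a strain with altered DNA damage repair is challenged with compound, and its growth is measured against matched vehicle-treated controls.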

Data on 20 compounds can be found in PubChem BioAssay (NCI).

The panel holds about 79,000 compounds, 15% with a hit somewhere; the sample as a whole holds those more often. A number with no mark means an inactive call. Activity calls are given as the source filed them. No stated cut-off is given here; in the data, active means growth inhibition above about 70%; inactive means the rest.

Turning to `COc1ccc(/C=C2\N=C(SC)NC2=O)cc1`, the growth inhibition in assay [1] was -8.35%; in assay [2], 0.2%; in assay [3], 25.9%; in assay [4], 0.95%; in assay [5], 2%; in assay [6], -24.9%.

On to `Clc1ccc(OCCBr)cc1`, for which the growth inhibition in assay [1] is 39.2%; in assay [2], 27.9%; in assay [3] it was 29.4%; in assay [4], 19.9%; in assay [5], 3.8%; in assay [6] it was 25.6%.

Turning to `Nc1ncnc2c1nc(-c1ccccc1)n2C1OC(CO)C(O)C1O` (stereo not given), the growth inhibition in assay [1] was 27.4%; in assay [2], 35.2%; in assay [3] it was -10.7%; in assay [4] it was 9.75%; in assay [5] it was 35.5%; in assay [6], 34.4%.

Consider `CC(=O)O[C@]1(C(C)=O)CC[C@H]2[C@@H]3C[C@H](C)C4=CC(=O)C=C[C@]4(C)[C@@]3(F)[C@@H](O)C[C@@]21C`, for which the growth inhibition is 3.25% in assay [1]; -35.4% in assay [2]; -10.9% in assay [3]; -15.4% in assay [4]; -16.9% in assay [5]; 20.8% in assay [6].

Consider `COC(=O)C1(CCSc2ccccc2)CCCC1=O` (stereo not given), for which the growth inhibition is 29.3% in assay [1]; -33% in assay [2]; 14.8% in assay [3]; 5.05% in assay [4]; 27% in assay [5]; 6.65% in assay [6].

Turning to `CNC(=O)N(C)C(C)=O`, the growth inhibition in assay [1] is -6.15%; in assay [2] it was -1.25%; in assay [3], 0%; in assay [4], -3.25%; in assay [5], -5.15%; in assay [6], 4.9%.

Turning to `O=C1C=C(Nc2ccc(Br)cc2)c2ccccc2C1=O`, the growth inhibition is 36.3% in assay [1]; -1.95% in assay [2]; 11.6% in assay [3]; 7.75% in assay [4]; -1.45% in assay [5]; -2.05% in assay [6].

Take `O=C(O)CCC1CCc2cccc(O)c2C1=O` (stereo not given): the growth inhibition in assay [1] was 8.4%; in assay [2], 3.3%; in assay [3], 2.25%; in assay [4] it was 15.6%; in assay [5] it was 6.5%; in assay [6], -3.45%.

As to `CCCCc1c2cnccc2c(CCCC)c2c1[nH]c1ccccc12`, the growth inhibition in assay [1] was 88.8% (active); in assay [2] it was 90.3% (active); in assay [3], 91.8% (active); in assay [4] it was 81.9% (active); in assay [5], 89.2% (active); in assay [6], 88.2% (active).

`CCCC(=O)C(C)(C)C`: the growth inhibition is 18.2% in assay [1]; -12.4% in assay [2]; -35% in assay [3]; -41.5% in assay [4]; -22.1% in assay [5]; 6.75% in assay [6].

As for `CC(=O)OCCc1cccc(C)c1`, the growth inhibition was 3.9% in assay [1]; -17.9% in assay [2]; -4.8% in assay [3]; -30.4% in assay [4]; -10.7% in assay [5]; 7.3% in assay [6].

As to `c1cc(C2CCCCC2)ccc1C1CCCCC1`, the growth inhibition was -7.4% in assay [1]; -19.1% in assay [2]; -20.6% in assay [3]; -58.1% in assay [4]; -16.1% in assay [5]; -3.9% in assay [6].

For `CCCCNc1ccc(S(=O)(=O)c2ccc(NCCCC)c([N+](=O)[O-])c2)cc1[N+](=O)[O-]`, the growth inhibition is 19.6% in assay [1]; 6.6% in assay [2]; 15.2% in assay [3]; -1.4% in assay [4]; 2.35% in assay [5]; -9.8% in assay [6].

`O=C1CC(=O)C(C(=O)c2ccccc2)N1` (stereo not given): the growth inhibition in assay [1] was 18.3%; in assay [2], 8.55%; in assay [3], 5.3%; in assay [4], 1.8%; in assay [5], 7.8%; in assay [6] it was -2.45%.

Take `Cc1ccc2c(c1)C(=Nc1ccc(Cl)cc1)C(=O)N2`: the growth inhibition in assay [1] was -1.6%; in assay [2], 1.7%; in assay [3], 1.75%; in assay [4], -0.55%; in assay [5], 18.9%; in assay [6] it was 13.1%.

As to `Cc1cn(-c2c(C)c(C)c(-n3c(C)ccc3C)c(C)c2C)cc1C`, the growth inhibition was -3.1% in assay [1]; -5.55% in assay [2]; -6.2% in assay [3]; -15.8% in assay [4]; 4.85% in assay [5]; 0% in assay [6].

`COc1ccc2[nH]cc(C(=O)C(=O)NC34CC5CC(CC(C5)C3)C4)c2c1`: the growth inhibition was 12.7% in assay [1]; 6% in assay [2]; -5.2% in assay [3]; -1.7% in assay [4]; 16.2% in assay [5]; -22.5% in assay [6].

For the compound `CC(=O)NC1c2ccccc2CCC1OC(C)=O` (stereo not given), the growth inhibition in assay [1] is -16.4%; in assay [2], -8.05%; in assay [3] it was 22.9%; in assay [4], -1.8%; in assay [5], -8.55%; in assay [6], -34.8%.

On to `CCCCCCCCNC(C(=O)c1ccc(Cl)cc1)c1ccc(Cl)cc1` (stereo not given), for which the growth inhibition in assay [1] is 8.05%; in assay [2], 17.4%; in assay [3], 21.6%; in assay [4], -18.3%; in assay [5], -8%; in assay [6] it was 25.8%.

In the case of `C=CCCNC(=S)S`, the growth inhibition in assay [1] is -1.15%; in assay [2] it was 11.7%; in assay [3], 6.1%; in assay [4] it was -2.9%; in assay [5] it was 4%; in assay [6], -3.4%.
